The values below come from PubChem BioAssay (EPA / NIEHS).

Activity calls are given as the source filed them. Rule for the calls: active = hit-call score of the fitted dose curve at least 0.9, where 1 is the maximum; inactive = score below 0.9.

Read-out in the assay: Cyclin Dependent Kinase Inhibitor 1A (CDKN1A), CDKN1A (gene 1026)
Briefly: LTEA_HepaRG_CDKN1A: Life Technologies and Expression Analysis (LTEA) Assay for Cyclin Dependent Kinase Inhibitor 1A (CDKN1A) using HepaRG (AID 2283450). Conditions: mRNA level, 48 h; actives raise or lower the signal. Here is the method: LTEA_HepaRG is a cell based, multiplexed-readout assay that uses HepaRG, a human liver cell line, with measurements taken at 48 hours after chemical dosing on a 96-well plate.LTEA_HepaRG_CDKN1A is one of 102 assay component(s) measured in the LTEA HepaRG cell culture assay. It is a marker of Cell proliferation, survival, death.Data from the assay component LTEA_HepaRG_CDKN1A was analyzed into 1 endpoint. This assay endpoint, LTEA_HepaRG_CDKN1A, was analyzed with bidirectional fitting relative to DMSO as the negative control and baseline of activity. Using a type of inducible reporter, measures of mRNA induction for gain or loss-of-signal activity can be used to understand regulation of transcription factor activity. To generalize the intended target to other relatable targets, this assay endpoint is annotated to the cell cycle intended target family, where the subfamily is Cell proliferation, survival, death.
A total of 1060 chemcials from the ToxCast library were tested in eight-point concentration-response experiments. Cell culture and cytotoxicity assays were conducted at Thermo Fisher Scientific's Custom Services facility (Madison, WI). A single lot of human HepaRG cells (Thermo Fisher Scientific, Frederick, MD) was used for the cell culture experiments. 96-well format collagen type I coated plates of human HepaRG cells were prepared using established methods. Briefly, cryopreserved HepaRG cells were thawed, plated at a density of approximately 100,000 cells/well in HepaRG Thaw, Plate, and General Purpose media (HPRG770, Thermo Fisher Scientific), and incubated for 48 hours. 0.5% DMSO was selected as vehicle control to balance the requisite need of DMSO in HepaRG cultures to maintain differentiation (for example, baseline metabolism, proportions of hepatocytes vs. cholangiocytes), while enabling further hepatic receptor pathway activation (for example, PXR and CAR) in response to chemical exposure. 48 hours after plating, the culture medium was replaced with HepaRG Serum-Free Incudtion Media. Cells were exposed to each test chemical in duplicate and maintained in CO2 incubators for another 48 hours. Chemical plates were thawed to room temperature and 200x concentrations of treatment groups were prepared. 8-point conentration-reponse curves were made with the highest exposure at 100 uM, followed by half-log dilutions, all in 0.5% DMSO. Each test plate contained variouse controls, induction positive controls (1mM phenobarbital), cytotoxicity positive controls ([…] aflatoxin B1), vehicle controls (0.5% DMSO), and total lysis controls (0.5% DMSO). Cell morphology images were taken using an Essen IncuCyte FLR automated microscope, with six 96-well plates imaged in about 24 minutes. Images were captured and exported and JPEG files. Spent culture media was transfered to black-well plates for the LDH assay, and remaining media was sorted at -80 C for later use. Cells were treated with RLT buffer and frozen until shipped for gene expression analysis. Total RNA was isolated from the cell suspension in 75 uL of Buffer RLT (Qiagen, Germantown, MD 20874) by Quintiles/Expression Analysis (Durham, NC) using a custom isolation procedure. Total RNA from each plate well was transferred to a preamplification plate. Fluidigm's 96.96 Dynamic ArrayTM (Fluidigm, Amsterdam, the Netherlands) technology was used for gene expression analyses by quantitative reverse transcription polymerase chain reaction (qRT-PCR, performed by Quintiles/Expression Analysis, Durham, NC)89. Standard TaqManTM Assays (Applied Biosystems/ThermoFisher Scientific, Foster City, CA) were used to assess the expression of 93 genes selected based on their selectivity and sensitivity to important hepatic receptors known to be modulated by environmental chemicals; importance in human hepatocyte functionality; and hepatotoxicity. […]
In the case of `CC(C)(C)CC(C)(C)c1ccc(O)c(-n2nc3ccccc3n2)c1`, the call was inactive.

For `O=C(O)Cc1cc(I)c(Oc2cc(I)c(O)c(I)c2)c(I)c1`, the AC50 – broadly, the midpoint of the concentration-response curve, whichever way the signal moves – was 33.5 µM (active).

As to `c1ccc2c(c1)Cc1ccccc1-2`, the molecule was classed as inactive.

For the molecule `CN1CCN(c2ccccc2/C=C2\SCCN(c3ccc(Cl)c(Cl)c3)C2=O)CC1`, the result was inactive.

With `CCCCCCCCCCCCCCCS(=O)(=O)Oc1ccccc1`, the result was inactive.

As for `CC(=O)CC(C)(C)O`, the call was inactive.

Turning to `CCCCCCC(=O)O`, the outcome was inactive.

As to `COC(=O)CCCCC(=O)OC`, the molecule was called inactive.

On to `OC1CCC(C2CCCCC2)CC1` (stereo not given), for which the call was inactive.

Regarding `CC(C)(C)c1cc(C(C)(C)C)c(O)c(C(C)(C)C)c1`, the result was inactive.

Turning to `COc1ccc([N+](=O)[O-])cc1N`, the call was inactive.

Turning to `CCc1ccc(CCOc2ccc(CC3SC(=O)NC3=O)cc2)nc1` (stereo not given), the AC50 was 80.4 µM (active).

For `O=C(OCCOCCOC(=O)c1ccccc1)c1ccccc1`, the molecule was called inactive.

In the case of `C[C@@H]1C[C@H]2[C@@H]3CCC4=CC(=O)C=C[C@]4(C)[C@@]3(F)[C@@H](O)C[C@]2(C)[C@@]1(O)C(=O)COP(=O)(O)O`, the outcome was inactive.

With `CC(C)CCCCCCOC(=O)CCCCC(=O)OCCCCCCC(C)C`, the result was inactive.

With `CC1=C(/C=C/C(C)=C/C=C/C(C)=C/C(=O)O)C(C)(C)CCC1`, the call was inactive.

On to `CC(C)(C)c1cccc(C(C)(C)C)c1O`, for which the molecule was called inactive.

For the molecule `CCc1nn(C2CCCCC2)c2cc(C3(C#N)CCC(C(=O)O)CC3)ccc12` (stereo not given), the AC50 was 73.2 µM (active).

As to `OC1CCCCC1`, the molecule was called inactive.

As to `NC(=O)N(O)[C@@H]1C=C[C@H](Oc2cccc(Oc3ccc(F)cc3)c2)C1`, the AC50 is 33 µM (active).

For the molecule `CCCCC(CC)COC(=O)CCCCC(=O)OCc1ccccc1` (stereo not given), the call was inactive.

With `OCCC(F)(F)C(F)(F)C(F)(F)C(F)(F)C(F)(F)C(F)(F)C(F)(F)C(F)(F)F`, the molecule was classed as inactive.

For `Nc1cccc2c(N)cccc12`, the call was inactive.

For `CCC(C)(C)C1CCC(O)CC1` (stereo not given), the call was inactive.

Turning to `COCC(C)OCC(C)O` (stereo not given), the call was inactive.

In the case of `CN1CCC[C@H]1c1cccnc1`, the call was inactive.

For the molecule `O=C(O)c1ccccc1C(c1ccc(O)cc1)c1ccc(O)cc1`, the result was inactive.

Turning to `NC(=O)N1C(=O)C(C(=O)c2cc(Cl)cs2)c2cc(F)c(Cl)cc21` (stereo not given), the outcome was inactive.

Take `CN(C)C=O`: the molecule was classed as inactive.

On to `COCC(C)O` (stereo not given), for which the molecule was classed as inactive.

Take `C=C(C)C(=O)OCCC(F)(F)C(F)(F)C(F)(F)C(F)(F)C(F)(F)C(F)(F)F`: the call was inactive.

Turning to `CC(C)(C)c1ccc(O)c(C(C)(C)C)c1`, the result was inactive.

As to `CCCOc1sc(C(=O)N2CCC(c3cc(CN)ccc3F)CC2)c(C)c1Br`, the molecule was classed as inactive.

Regarding `CCCCOCCO`, the call was inactive.

As to `CC(=O)NC1(c2cccc(F)c2)CCN(CC[C@@]2(c3ccc(Cl)c(Cl)c3)CN(c3ccccc3)C(=O)CO2)CC1`, the molecule was classed as inactive.

Regarding `CCCCC(CC)COC(=O)CCCCC(=O)OCC(CC)CCCC` (stereo not given), the molecule was called inactive.

Regarding `CCC(=C(c1ccc(O)cc1)c1ccc(OCCN(C)C)cc1)c1ccccc1`, the molecule was called inactive.

Take `Cc1cc(CCN2CCN(c3nsc4ccccc34)CC2)cc2c1NC(=O)CC2(C)C`: the AC50 was 76.7 µM (active).

For `c1ccc2c(c1)ccc1ccccc12`, the call was inactive.

Regarding `CC[C@H](c1ccc(O)cc1)[C@@H](CC)c1ccc(O)cc1`, the AC50 is 89.8 µM (active).
